# Screening results (PubChem BioAssay)
# Shiga toxin inh: Shiga toxin inhibition. Vero cells, Shiga toxin protein synthesis inhibition reporter. inhibition, % at 38.7 µM. 290,000 tested, 9.2% active; in the data active = inhibition mostly above about 28%, no sharp cut-off; inactive = mostly below about 43%; note: 0% is about no effect
# Lassa entry inh: inhibitors of Lassa virus binding or cell entry | AID 540256 | Lassa virus pseudotype entry inhibition, cell reporter | 300,000 tested, 1.2% active | Potency, µM (top dose mostly 37.9 µM), inactives show at the highest dose activity change, negative = inhibition, hits mostly inhibitors; calls by dose curve; tested in HEK293 cells; note: potency is the fitted concentration of half-maximal effect; % is set by controls: 0 for no effect and ±100 for the full control effect; nearly all actives have a fitted effect of over 50% in size
# Marburg entry inh: blocks Marburg virus binding to or entry into cells; Marburg virus pseudotyped entry inhibition, cell reporter; Potency, µM (titrated, usually from 37.8 µM), for inactives: top-dose activity change, negative = inhibition, hits mostly inhibitors; 300,000 tested, 1.8% active; calls by dose curve; tested in HEK293 cells; note: potency is the fitted concentration of half-maximal effect; % is set by controls: 0 for no effect and ±100 for the full control effect
# Cycloheximide cs: counter-screen for Shiga toxin inhibitors: cycloheximide protein synthesis inhibition | cell reporter, cycloheximide protein synthesis inhibition counterscreen | max response, % | 300,000 tested, 12% active | AID 2314; in the data active = max response mostly above about 13%, no sharp cut-off; inactive = mostly below about 14%; note: read at 38.3 µM for the half of the compounds with a filed dose; 0% is about no effect
# * hit, by the source's call; ? = inconclusive; / = no result shown; ! = a repeat was not active; [ ] = dose if it differs, or a comment. Hits are enriched below; roughly 12% of the tested compounds scored in any of these assays.
SMILES,Shiga toxin inh,Lassa entry inh,Marburg entry inh,Cycloheximide cs
CC1CC(=O)c2cnc(NCc3ccco3)nc2C1 (stereo not drawn),53,?,-5%,16*
CCOc1ccc(NC(=O)CN2CCN(CC(=O)Nc3ccc(N(C)C)cc3)CC2)cc1,81*,/,/,25*
CC1=C(c2ccc(C)c(C)c2)S(=O)(=O)N=C1N1CCC(C(=O)NCc2ccc(C)o2)CC1,/,19%[46.1 µM],/,/
Cc1cccc(CSc2nnc(-c3cccs3)n2Cc2ccco2)c1,-9,3%,?,-4
COc1ccc2c(c1OC)C(=O)N(c1ccccn1)C2,139*,?,?,52*
O=C(NCc1ccc(F)cc1)C1CCN(S(=O)(=O)c2cccc3nonc23)CC1,-6,2%[46.1 µM],-4%[46.1 µM],-3
COc1cc(NC(=O)c2cccc(C)c2)ccc1NC(=O)c1cc2ccccc2o1,49,/,/,13*
COc1ccc(O[C@H]2C=C[C@@H](c3ccccc3)O[C@H]2COC(=O)CCC(C)=NO[C@H](C)c2cn([C@@H]3COC[C@@H]3O)nn2)cc1,/,26%[14.3 µM],-3%[14.2 µM],/
COC(=O)c1ccc(CNC(=O)C2CCC(=O)N(CCN3CCOCC3)C2)cc1 (stereo not drawn),-11,-1%,25%,8
Nc1nc(CSCc2ccccc2)nc(N2CCOCC2)n1,46*,22%,?,46*
Cc1cc(C)cc(C(=O)NCCC(=O)N2CCC3(CC2)NCCc2[nH]cnc23)c1,-2,/,/,-2
O=C(Nc1ccccc1)c1ccc(-c2ccc(Br)cc2)o1,54*,?,-103%,38*
CC(Sc1nnc2ccccn12)C(=O)N1CCc2ccccc2C1 (stereo not drawn),59,-8%,5%[46.1 µM],20*
O=C(Cc1ccc([N+](=O)[O-])cc1)N1CCc2ccccc2C1,10,5%,6%[46.1 µM],-3
Cc1ccc(NC(=O)c2nnn(-c3ccc4c(c3)OCCO4)c2N)cc1,112*,?,-29%[46.1 µM],37*
COc1ccccc1-c1nc2cc3ccccc3cc2nc1-c1ccccc1,38,-1%,-32%,14
Cc1ccsc1C(=O)NNC(=O)Nc1ccc(Cl)c(Cl)c1,35,10%,8%,14
C=CCn1cc(/C=N/NC(=O)COc2cccc3cccnc23)c2ccccc21,13,-24%,?,10
COc1ccc(-c2nnc(N(C)C(=O)C3CCOC3)s2)cc1 (stereo not drawn),/,14%,?,/
COc1ccc(O)c(C2=Nc3ccccc3N=C(c3ccco3)C2)c1,32,6%,-2%,8.7*
CC(=O)N1CCc2cc(S(=O)(=O)C(C)CC(=O)Nc3ccc(OC(F)(F)F)cc3)ccc21 (stereo not drawn),16,/,/,29*
O=C(COc1ccc(Cl)cc1Cl)NC1CCSC1=O (stereo not drawn),131*,-19%,-21%,40*
O=C(NCCc1ccc(C(F)(F)F)cc1)C1CCC(=O)N(CCCc2ccccc2)C1 (stereo not drawn),-8,/,/,-2
Cc1cccnc1NC(=O)Cn1nc(-c2ccccc2)oc1=S,89*,?,?,40*
CCC1CC=CC2C1C(=O)N(Cc1ccccc1)C2c1ccc2ccccc2c1 (stereo not drawn),-3,/,/,-5
SMILES,Shiga toxin inh,Lassa entry inh,Marburg entry inh,Cycloheximide cs
O=C(Nc1cc(C(F)(F)F)ccc1N1CCOCC1)c1cccs1,-4,-9%,?,4
Cc1cccc(OCC(=O)NC2CCCC2)c1,63,?,13%[46.1 µM],13
Cc1cc(C)cc(NC(=O)c2ccc(CSc3nnnn3C)cc2)c1,14,?,?,-4
Cc1ccc(NC(=O)NCc2ccc3c(c2)OCO3)cc1,27,7%,?,16*
COC(=O)C1C(=O)c2c([nH]c(C(=O)OC3CCCC3C)c2C)CC1C (stereo not drawn),67*,/,/,27*
O=C(CN1CCCC1)Nc1ccccc1Cl,-2,-6%,?,5
Cc1ccc(C)c(NC(=S)NC(NC(=O)N(C)C)C(Cl)(Cl)Cl)c1 (stereo not drawn),-11,-5%,8%,-2
CCCSc1nnc(NC(=O)c2sc3nc(-c4cccs4)ccc3c2N)s1,17,2%,16%,28*
COC(=O)c1sccc1NC(=O)Nc1cccc([N+](=O)[O-])c1,-3,/,/,2
COc1ccc(/C(C)=N/Nc2ccc(F)cc2F)c(O)c1,74*,?,15%,42*
O=C(NNC1=C(C(=O)C(F)(F)F)CCC1)c1ccc(Br)cc1,24,?,?,11
CC(=O)Nc1c(C(=O)N2CCOCC2)sc2nc3c(cc12)COC(C)(C)C3,-21,13%,-2%,6
O=C(N/N=C/c1ccc2c(c1)OCO2)c1cccc2ccccc12,19,-17%[46.1 µM],3.2µM*,-1
O=C(COc1ccccc1F)Nc1ccc2oc(-c3cccc(Cl)c3)nc2c1,/,9%[46.1 µM],5%[46.1 µM],/
CCCOc1ccc(C2CC(=O)NC2=O)cc1 (stereo not drawn),24,19%,5%[46.1 µM],-4
CCOc1ccc(NC(=O)CN2C(=O)COc3ccc(S(=O)(=O)NC4CCCC4)cc32)cc1,/,20%[46.1 µM],/,/
Cc1ccccc1CSCC(=O)NC(=O)NCc1ccco1,12,-38%,-7%,16*
CC(C)OC(=O)Cc1nc2sc(-c3ccccc3)cc2c(=O)[nH]1,69*,/,/,61*
Cc1ccc(S(=O)(=O)N2CCCCC2)cc1NC(=O)c1ccccn1,-6,/,/,-2
COc1ccc(/C=C/C(O)=C(\C#N)c2nnc(N3CCOCC3)n2-c2ccccc2)cc1OC,-5,-13%,-1%,1
CNCCC(Oc1ccccc1OC)c1ccccc1 (stereo not drawn),/,?,18µM*,/
Cc1nc2ccc(NC(=O)c3ccc(Br)o3)cc2s1,66*,-4%,?,36*
O=C(O)Cc1sc(NC2CCCCC2)nc1-c1ccc(Cl)cc1,42*,24%[46.1 µM],21%[46.1 µM],54*
O=C(Nc1cc2c(cc1[N+](=O)[O-])OCCO2)c1cccnc1,/,10%,?,/
CCCn1c(C)cc(C(=O)COc2ccc(C)nc2[N+](=O)[O-])c1C,85*,15%,?,15*
SMILES,Shiga toxin inh,Lassa entry inh,Marburg entry inh,Cycloheximide cs
O=C(CCCN1C(=O)/C(=C/c2cccc(Br)c2)SC1=S)Nc1cccnc1,29,?,?,13
CCCCCn1c(-c2ccco2)nc2nc3ccccc3nc21,-20,-18%,11µM*,9.2*
O=C(OCc1cnc(Cl)s1)c1c(F)cccc1F,52,0%,-2%,9
NOCc1ccccc1,36,/,/,32*
Cc1ccc(-c2nc3ccccc3[nH]2)cc1NC(=O)/C=C/c1ccco1,177*,21%[14.3 µM],?,85*
O=C(CCCc1ccccc1)NCc1ccccc1Cl,/,4%[46.1 µM],17%[46.1 µM],18*
COc1ccc(CCN(C)CCCC(C#N)(c2cc(OC)c(OC)c(OC)c2)C(C)C)cc1OC (stereo not drawn),20,?,8.9µM*,8
CCN(Cc1ccccc1)C(=O)C(=O)c1cn(CC(=O)N2CCCC2)c2ccccc12,9,?,-19%[46.1 µM],-3
CCOc1ccc(NC(=S)N(CC)Cc2ccccc2)cc1,34,/,/,32*
CCc1cccc(NC(=O)CSc2ncccc2C(=O)Oc2ccccc2Cl)c1,-4,-2%[46.1 µM],/,-3
Clc1ccc(CCNc2nc3ccccc3n3nnnc23)cc1,8,/,/,4
